In the library only some 3.5% were active in any assay of this set; here they are far more common.
MITF primary: blocks human microphthalmia-associated transcription factor | AlphaScreen MITF homodimerization, bead proximity signal | O75030 | AID 1259374 | inhibition, % at 2.6 µM | 650,000 compounds, 0.91% hits; in the data active = inhibition above about 50%;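 note: 0% = vehicle wells with protein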
Target sequence (O75030 whole entry, looked up): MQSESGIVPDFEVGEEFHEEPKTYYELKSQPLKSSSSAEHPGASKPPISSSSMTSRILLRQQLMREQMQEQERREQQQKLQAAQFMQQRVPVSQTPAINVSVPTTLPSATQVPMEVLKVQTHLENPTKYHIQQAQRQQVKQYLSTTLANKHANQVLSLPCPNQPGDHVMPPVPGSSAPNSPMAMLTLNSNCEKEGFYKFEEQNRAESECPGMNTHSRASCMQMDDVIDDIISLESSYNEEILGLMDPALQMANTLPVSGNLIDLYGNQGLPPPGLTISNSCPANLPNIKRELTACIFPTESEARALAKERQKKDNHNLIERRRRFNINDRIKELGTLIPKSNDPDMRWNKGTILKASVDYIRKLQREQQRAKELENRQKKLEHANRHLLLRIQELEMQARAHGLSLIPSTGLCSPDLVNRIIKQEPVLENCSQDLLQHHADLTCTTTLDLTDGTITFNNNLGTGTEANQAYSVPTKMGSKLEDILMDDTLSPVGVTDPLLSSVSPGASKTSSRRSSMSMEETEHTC
TEAD-YAP block: TEAD-YAP interaction inhibition | HEK-TIYL cells, TEAD-Gal4/YAP UAS-luciferase luminescence | inhibition, % at 9.12 µM | 640,000 compounds, 1.4% hits | AID 1259422; in the data active = inhibition above about 32%;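 note: 0% = median of test compound wells and 100% = reference inhibitor wells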
FBW7 act: activators of human E3 ligase FBW7. Q969H0. AlphaScreen FBW7–phospho-cyclin E peptide binding, activator screen. normalized activity (activation), % at 26.1 µM. 650,000 compounds, 0.13% hits. AID 1259310; in the data active = normalized activity above about 1.9%;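 note: purified mutant Fbw7 with reduced substrate affinity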
GPR151 ag: activates the human receptor GPR151 | Q8TDV0 | PathHunter beta-arrestin GPR151 cells, luminescence | activation, % at 11.2 µM | 650,000 compounds, 1% hits; in the data active = activation above about 4.9%;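 note: 0% = median of compound wells and 100% = cells with positive control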
MITF inh conf: confirmation of human MITF inhibitors | shares compounds with MITF primary | inhibition, % at 2.6 µM | AlphaScreen MITF homodimerization, biotin/His-MITF beads | 4,700 compounds, 16% hits;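 active = inhibition above a cutoff derived from the DMSO control wells, cut at about 28% in these data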;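 note: 0% = MITF dimer wells with DMSO only; inhibitors lower the bead chemiluminescence by keeping MITF from dimerizing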
AlphaScreen intf2: AlphaScreen optical interference, counter-screen; shares compounds with MITF primary; LysRS AlphaScreen counterscreen, signal interference, triplicate; inhibition, % at 2.6 µM; 4,700 compounds, 7.6% hits; AID 1259376;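 active = inhibition above a cutoff derived from the DMSO control wells, cut at about 30% in these data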
The depositor's hits bear a star.

What do the screens show for `CCCc1nnc(SCC(=O)Nc2cc(C)on2)n1CC`?
MITF primary: 74*; TEAD-YAP block: -3; FBW7 act: 0; GPR151 ag: 1; MITF inh conf: 4; AlphaScreen intf2: 12

What do the screens show for `C=CCn1c(C)cc(C2=NNC(=Nc3ccccc3)SC2)c1C`?
MITF primary: 18; TEAD-YAP block: -43; FBW7 act: 1; GPR151 ag: 0

Results for COc1ccc(/C=N/N=C2\NC(=O)C(CC(=O)Nc3ccc(C)cc3)S2)cc1 (centres undefined) ?
MITF primary: 73*; TEAD-YAP block: 3; FBW7 act: 0; GPR151 ag: 0; MITF inh conf: 6; AlphaScreen intf2: -4

What do the screens show for `C=CCNCCOc1ccc(C(C)(C)C)cc1C`?
MITF primary: 51*; TEAD-YAP block: 10; FBW7 act: 0; GPR151 ag: 1; MITF inh conf: -12; AlphaScreen intf2: 5

Results for CCOc1cc(CN2CCN(S(=O)(=O)c3ccccc3[N+](=O)[O-])CC2)ccc1OC ?
MITF primary: 66*; TEAD-YAP block: -10; FBW7 act: 0; GPR151 ag: 2; MITF inh conf: 9; AlphaScreen intf2: 13

Results for NC(=O)N/N=C/c1cccc(C(=O)O)c1O ?
MITF primary: -6; TEAD-YAP block: 3; FBW7 act: 0; GPR151 ag: 1

Results for O=C(NCc1cccnc1)C1CCN(CC2CC=CCC2)CC1 (centres undefined) ?
MITF primary: 63*; TEAD-YAP block: 0; FBW7 act: 0; GPR151 ag: 1; MITF inh conf: 11; AlphaScreen intf2: 15

What do the screens show for `Cc1ccc(C(=O)OCc2cn3ccccc3n2)cc1`?
MITF primary: 51*; TEAD-YAP block: -4; FBW7 act: 0; GPR151 ag: -1; MITF inh conf: 11; AlphaScreen intf2: 12

What do the screens show for `O=C1CCC(CCNCc2cccnc2)N1CC1(c2ccccc2)CCOCC1` (centres undefined)?
MITF primary: 1; TEAD-YAP block: 0; FBW7 act: 0; GPR151 ag: 0

What do the screens show for `Cc1ccc(NC(=O)CC2S/C(=N\N=C3\CSC(=O)N3)NC2=O)cc1` (centres undefined)?
MITF primary: 82*; TEAD-YAP block: -8; FBW7 act: 0; GPR151 ag: 1; MITF inh conf: 68*; AlphaScreen intf2: 100*

What do the screens show for `NS(=O)(=O)c1ccc(NC(=S)NC2CCN(Cc3ccccc3)CC2)cc1`?
MITF primary: 13; TEAD-YAP block: 10; FBW7 act: 0; GPR151 ag: 0

Results for O=C(CN1CCC(Cn2cnc3ccccc32)CC1)N1CCc2ccccc21 ?
MITF primary: 81*; TEAD-YAP block: 35*; FBW7 act: 0; GPR151 ag: 0; MITF inh conf: 0; AlphaScreen intf2: 14

What do the screens show for `N#Cc1cc2cc3c(cc2nc1NCCCNC(=S)NCC1CCCO1)OCO3` (centres undefined)?
MITF primary: -3; TEAD-YAP block: 2; FBW7 act: 0; GPR151 ag: -1

Results for CC1(C)CC2(C=CC(=O)c3ccccc32)/C(=C/C(N)=O)N1 (centres undefined) ?
MITF primary: -13; TEAD-YAP block: 0; FBW7 act: 0; GPR151 ag: 0

Results for Cc1cc(Nc2nccc(-c3cc(C#N)cc(N4CCOCC4)c3)n2)ccc1N1CCOCC1 ?
MITF primary: -5; TEAD-YAP block: -1; FBW7 act: 0; GPR151 ag: 0

Results for CCc1n[nH]c(=S)n1/N=C(\C)c1ccc(OC)cc1 ?
MITF primary: 7; TEAD-YAP block: -12; FBW7 act: 0; GPR151 ag: 0

How did C=C(C)CN(CC)C(=O)C1CCN(Cc2cc(OC)c(OC)c(OC)c2)CC1 do in these assays?
MITF primary: 56*; TEAD-YAP block: 5; FBW7 act: 0; GPR151 ag: 1; MITF inh conf: 10; AlphaScreen intf2: 14

What do the screens show for `CC(=O)c1cccc(OCCN2CCN(C)CC2)c1`?
MITF primary: 57*; TEAD-YAP block: -8; FBW7 act: 0; GPR151 ag: 0; MITF inh conf: 9; AlphaScreen intf2: 16

How did COc1ccc(CN2CCN(Cc3cccc(F)c3)CC2)cc1OC do in these assays?
MITF primary: 64*; TEAD-YAP block: 3; FBW7 act: 0; GPR151 ag: -1; MITF inh conf: 19; AlphaScreen intf2: 18

How did Cc1cccc(NC(=O)C(=O)NCCO)c1C do in these assays?
MITF primary: 8; TEAD-YAP block: 4; FBW7 act: 0; GPR151 ag: -1

What do the screens show for `CC(C)OCCCNC(=O)C1CC(Cc2ccc(F)cc2)=NO1` (centres undefined)?
MITF primary: 53*; TEAD-YAP block: -12; FBW7 act: 0; GPR151 ag: 1; MITF inh conf: 23; AlphaScreen intf2: 12

What do the screens show for `O=C(Nc1ccc(Oc2ccccc2)cc1)c1ccc2c(=O)n(-c3cccc(C(F)(F)F)c3)c(=S)[nH]c2c1`?
MITF primary: -6; TEAD-YAP block: -1; FBW7 act: 0; GPR151 ag: 0

Results for COc1ccc(C2CCN(CC(=O)N3CCOCC3)CC2)cc1 ?
MITF primary: 6; TEAD-YAP block: -5; FBW7 act: 0; GPR151 ag: 1

What do the screens show for `CCCC(=O)Nc1c(CC)c(CCC)nc2ccccc12`?
MITF primary: 5; TEAD-YAP block: 3; FBW7 act: 0; GPR151 ag: 1

What do the screens show for `CC(C)(C)C(=O)Nc1nnc(-c2ccco2)o1`?
MITF primary: 17; TEAD-YAP block: 0; FBW7 act: 0; GPR151 ag: -1

How did CCOC(=O)C1CCN(Cc2cccc(OC)c2OC)CC1 do in these assays?
MITF primary: -17; TEAD-YAP block: 1; FBW7 act: 0; GPR151 ag: 0

How did CCCCC[C@H](O)/C=C/[C@H]1C(=O)C[C@H](O)[C@@H]1C/C=C\CCCC(=O)O do in these assays?
MITF primary: 13; GPR151 ag: 1

What do the screens show for `Clc1cc(Br)ccc1OCCOCCN1CCNCC1`?
MITF primary: 54*; TEAD-YAP block: 2; FBW7 act: 0; GPR151 ag: -1; MITF inh conf: -8; AlphaScreen intf2: -3

Results for CCOc1ccc(OCCCNCCOC)cc1 ?
MITF primary: 57*; TEAD-YAP block: 0; FBW7 act: 0; GPR151 ag: 0; MITF inh conf: 5; AlphaScreen intf2: 11

Results for CC(C)(C)NC(=O)CSc1nnc(-c2ccncc2)n1CCc1ccccc1 ?
MITF primary: -4; TEAD-YAP block: -2; FBW7 act: 0; GPR151 ag: 0

What do the screens show for `CCOc1cc(C(Nc2ccccn2)c2ccc3cccnc3c2O)ccc1O` (centres undefined)?
MITF primary: 50; TEAD-YAP block: -7; FBW7 act: -1; GPR151 ag: 0
